# Assay results published in PubChem BioAssay (NCATS).
# Results filed as inconclusive are left out. Unmarked numbers belong to inactive results. Activity calls are given as the source filed them. Calls follow the shape of the dose curve; as a rule, active = well fitted inhibition curve with a large enough effect; inconclusive = small, poorly fitted or top-dose-only effect; inactive = flat fitted curve, though single readings scatter.
# Test system: P93_24
# Assay: qHTS profiling for inhibitors of Plasmodium falciparum proliferation (AID 504749); also: nearly all actives have a fitted effect of over 60% in size;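 as to activity, negative = inhibition: 0% = DMSO vehicle and full inhibition = artemisinin control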
# Details: P. falciparum in erythrocytes, SYBR Green DNA, 72 h; series mostly up to 28.7 µM; activity, negative = inhibition: at the top concentration
# Procedure, shortened: (§1)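 SYBR Green fluorescence of parasite DNA, read after lysis and overnight dark incubation, measured growth over 72 h in erythrocyte culture at 0.3% parasitemia and 2.5% hematocrit. Data normalised to DMSO and 0.29 uM artemisinin, with plate-drift correction.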
# Potency is read from the fitted curve at half-maximal effect.
SMILES,"activity, negative = inhibition",Potency
O=C(Oc1cccc2cccnc12)c1ccccc1,-1.47%,–
C#C[C@]1(O)CC[C@H]2[C@@H]3CCc4cc(OC)ccc4[C@H]3CC[C@@]21C,-1.13%,–
NC(N)=NCc1cccc(I)c1,-18.7%,–
Cc1cc(-c2ccccc2)nnc1NCCN1CCOCC1,-15.7%,–
CCCCc1cc2ccccc2c(OCCN(C)C)n1,-10.8% [at 12.8 µM],–
CCNC(=O)NCc1cccc(Cl)c1,3.96%,–
CC(C)=CCOc1ccc(/C=C/C(=O)c2ccc(OCC=C(C)C)cc2OCC(=O)O)cc1,-12.7%,–
CC(=O)OCC(=O)[C@H]1CC[C@H]2[C@@H]3CCC4=CC(=O)CC[C@]4(C)[C@H]3CC[C@]12C,-1.16%,–
Oc1ccc(Cl)cc1Cc1cc(Cl)ccc1O,-25.1%,–
CCOCCn1c(N2CCCN(C)CC2)nc2ccccc21,-24.3%,–
O=[N+]([O-])c1cccc(S(=O)(=O)NCCNS(=O)(=O)c2cccc([N+](=O)[O-])c2)c1,-16.3%,–
C[N+]1(C)CCC(=C(c2ccccc2)c2ccccc2)CC1,-12.4% [at 12.8 µM],–
O=C1C(O)=C(O)C(=O)C(O)=C1O,-5.91%,–
CCN(CC)CCOc1ccc2c(c1)C(=O)c1cc(OCCN(CC)CC)ccc1-2,–,11.2 µM (active)
O=C(O)C1(C(=O)O)CCC1.[NH2-].[NH2-].[Pt+2],5.23%,–
OCCOCCN1CCN(C2=Nc3ccccc3Sc3ccccc32)CC1,-24.7%,–

# Test system: P94_40
# Assay: as above
# Details: P. falciparum in erythrocytes, SYBR Green DNA, 72 h; series mostly up to 28.7 µM; activity, negative = inhibition: at the top concentration
# Procedure, shortened: as §1
SMILES,Potency,"activity, negative = inhibition"
COc1ccc(C(Cl)=C(c2ccc(OC)cc2)c2ccc(OC)cc2)cc1,11.2 µM (active),–
C/C=C/c1ccc(O)c(OC)c1,–,0.145%
O=C(Oc1cccc2cccnc12)c1ccccc1,–,-8.28%
CCN(CC)CCOC(=O)C1(c2ccccc2)CCCC1,–,-89.9%
C=CCN1CCc2nc(N)sc2CC1,–,12.4%
C#C[C@]1(O)CC[C@H]2[C@@H]3CCc4cc(OC)ccc4[C@H]3CC[C@@]21C,–,11.6%
NC(N)=NCc1cccc(I)c1,–,-12.9%
Cc1cc(-c2ccccc2)nnc1NCCN1CCOCC1,–,-18.8%
NCCNc1cccc2ccccc12,–,-22.6%
CCCCc1cc2ccccc2c(OCCN(C)C)n1,–,-5.61% [at 12.8 µM]
CCNC(=O)NCc1cccc(Cl)c1,–,3.41%
CC(C)=CCOc1ccc(/C=C/C(=O)c2ccc(OCC=C(C)C)cc2OCC(=O)O)cc1,–,-6.49%
Cc1ccc(-c2ncc(Cl)cc2-c2ccc(S(C)(=O)=O)cc2)cn1,11.2 µM (active),–
CC[N+](C)(CC)CCOC(=O)C(O)(c1ccccc1)C1CCCCC1 (stereo not given),–,-42.3%
CC(=O)OCC(=O)[C@H]1CC[C@H]2[C@@H]3CCC4=CC(=O)CC[C@]4(C)[C@H]3CC[C@]12C,–,-3.85%
CN(C)C(=O)Nc1ccc(Cl)c(Cl)c1,–,-22.7%
CCOCCn1c(N2CCCN(C)CC2)nc2ccccc21,–,-25.8%
O=[N+]([O-])c1cccc(S(=O)(=O)NCCNS(=O)(=O)c2cccc([N+](=O)[O-])c2)c1,–,-25.1%
C[N+]1(C)CCC(=C(c2ccccc2)c2ccccc2)CC1,–,-23.4% [at 12.8 µM]
O=C1C(O)=C(O)C(=O)C(O)=C1O,–,-3.93%
COc1ccc(CCN(C)CCCN2CCc3cc(OC)c(OC)cc3CC2=O)cc1OC,–,-10.9%
O=C(O)C1(C(=O)O)CCC1.[NH2-].[NH2-].[Pt+2],–,0.349%
OCCOCCN1CCN(C2=Nc3ccccc3Sc3ccccc32)CC1,–,-9.91%

# Test system: PAD
# Assay: as above
# Details: P. falciparum in erythrocytes, SYBR Green DNA, 72 h; series mostly up to 28.7 µM; activity, negative = inhibition: at the top concentration
# Procedure, shortened: as §1
row,SMILES,"activity, negative = inhibition"
1,CN(Cc1ccc(C(C)(C)C)cc1)Cc1cccc2ccccc12,-15.3%
2,C/C=C/c1ccc(O)c(OC)c1,-10.3%
3,O=C(Oc1cccc2cccnc12)c1ccccc1,2.54%
4,CCN(CC)CCOC(=O)C1(c2ccccc2)CCCC1,-88.2%
5,CC(=O)O[C@H]1C[C@@H]2CC[C@@H]3[C@H](CC[C@@]4(C)[C@H]3C[C@H]([N+]3(C)CCCCC3)[C@@H]4OC(C)=O)[C@@]2(C)C[C@@H]1N1CCCCC1,-12.8%
6,C=CCN1CCc2nc(N)sc2CC1,1.77%
7,C#C[C@]1(O)CC[C@H]2[C@@H]3CCc4cc(OC)ccc4[C@H]3CC[C@@]21C,4.38%
8,NC(N)=NCc1cccc(I)c1,7.82%
9,NC1CCN(c2nc3c(cc2F)c(=O)c(C(=O)O)cn3-c2ccc(F)cc2F)C1 (stereo not given),-20.5%
10,NCCNc1cccc2ccccc12,-5.74%
11,CCCCc1cc2ccccc2c(OCCN(C)C)n1,0.323% [at 12.8 µM]
12,CN(C)CCOC(c1ccc(Cl)cc1)c1ccccn1 (stereo not given),-13%
13,CCNC(=O)NCc1cccc(Cl)c1,10.5%
14,CC(C)=CCOc1ccc(/C=C/C(=O)c2ccc(OCC=C(C)C)cc2OCC(=O)O)cc1,6.17%
15,CC[N+](C)(CC)CCOC(=O)C(O)(c1ccccc1)C1CCCCC1 (stereo not given),-23.7%
16,CC(=O)OCC(=O)[C@H]1CC[C@H]2[C@@H]3CCC4=CC(=O)CC[C@]4(C)[C@H]3CC[C@]12C,-11.7%
17,CC1CCc2c(N3CCC(O)CC3)c(F)cc3c(=O)c(C(=O)O)cn1c23 (stereo not given),-15.5%
18,CN1CCC(OC(c2ccccc2)c2ccccc2)CC1,-8.41% [at 12.8 µM]
19,CCN(CC)CCOc1ccccc1C(=O)CCc1ccccc1,-13.3%
20,CC(C)[N+](C)(C)CC(O)COc1cccc2ccccc12 (stereo not given),-14.9%
21,C[N+]1(C)CCC(=C(c2ccccc2)c2ccccc2)CC1,-24.6% [at 12.8 µM]
22,CN1CCN(c2cc3c(cc2F)c(=O)c(C(=O)O)cn3-c2ccc(F)cc2)CC1,-10.3%
23,O=C1C(O)=C(O)C(=O)C(O)=C1O,-9.4%
24,COc1ccc(CCN(C)CCCN2CCc3cc(OC)c(OC)cc3CC2=O)cc1OC,-8.88%
25,O=C(O)C1(C(=O)O)CCC1.[NH2-].[NH2-].[Pt+2],8.29%
26,OCCOCCN1CCN(C2=Nc3ccccc3Sc3ccccc32)CC1,-2.93%
